A short description of assay [1]: antimalarial activity against Dd2 strain (AID 2302;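 active = growth inhibition above 50% at the single 2 µM test dose, taken to imply half-maximal potency below 2 µM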;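 also: 0% = DMSO untreated growth and 100% = chloroquine plus artemisinin killed control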). The following applies: P. falciparum Dd2 in RBCs, LDH growth readout, 72 h; at 2 µM; stronger effect = higher value.
Assay [2] can be described thus: HepG2 cytotoxicity, primary screen, cytotoxicity control for P. falciparum antimalarial project, cell-based, ATP luminescence (AID 2303;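 active = inhibition above 50%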;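 also: 0% = DMSO wells and 100% = digitonin-killed cells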). The note with it: HepG2 viability, 24-48 h, at 10 µM, stronger effect = higher value.
Assay [3] deals with L-lactate dehydrogenase (Plasmodium falciparum (isolate CDC / Honduras)) (UniProt Q27743). The experiment in a line: PfLDH activity inhibition – cell lysate, 3D7 strain, counter-screen for P. falciparum growth inhibition project (AID 2304).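 Also: 0% = vehicle and 100% = reference inhibitor.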 The note with it: P. falciparum 3D7 crude extract, LDH APAD/NBT absorbance; at 2 µM; stronger effect = higher value.
Sequence of L-lactate dehydrogenase (Plasmodium falciparum (isolate CDC / Honduras)) (Q27743 whole entry, looked up): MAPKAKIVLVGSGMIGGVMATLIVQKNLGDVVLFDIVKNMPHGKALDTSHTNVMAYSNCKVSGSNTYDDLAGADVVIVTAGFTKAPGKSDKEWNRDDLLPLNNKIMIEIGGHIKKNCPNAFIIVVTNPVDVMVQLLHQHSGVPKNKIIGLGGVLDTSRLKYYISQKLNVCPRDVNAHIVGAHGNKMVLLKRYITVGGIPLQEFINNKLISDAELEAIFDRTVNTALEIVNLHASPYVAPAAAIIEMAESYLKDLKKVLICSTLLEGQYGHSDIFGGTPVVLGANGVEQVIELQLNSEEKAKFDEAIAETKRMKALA
A short description of assay [4]: inhibition of 3D7 malaria parasite growth – strain 3D7 (AID 2306).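 Also: 0% = DMSO wells and 100% = chloroquine plus artemisinin control wells.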 The note with it: P. falciparum 3D7 erythrocytic growth, LDH absorbance, 72 h; at 2 µM; stronger effect = higher value.
Assay [5] deals with Calcium-dependent protein kinase 1 (Plasmodium falciparum (isolate 3D7)) (UniProt P62344). Description: PfCDPK1 kinase inhibitors, biochemical, TCAMS library (AID 1159585; cut-off not given, nearly all actives have IC50 up to about 0.98 µM;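 also: inhibitors leave more ATP so luminescence rises with inhibition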). The following applies: recombinant PfCDPK1, Kinase-Glo ATP depletion luminescence.
Sequence of Calcium-dependent protein kinase 1 (Plasmodium falciparum (isolate 3D7)) (P62344 whole entry, looked up): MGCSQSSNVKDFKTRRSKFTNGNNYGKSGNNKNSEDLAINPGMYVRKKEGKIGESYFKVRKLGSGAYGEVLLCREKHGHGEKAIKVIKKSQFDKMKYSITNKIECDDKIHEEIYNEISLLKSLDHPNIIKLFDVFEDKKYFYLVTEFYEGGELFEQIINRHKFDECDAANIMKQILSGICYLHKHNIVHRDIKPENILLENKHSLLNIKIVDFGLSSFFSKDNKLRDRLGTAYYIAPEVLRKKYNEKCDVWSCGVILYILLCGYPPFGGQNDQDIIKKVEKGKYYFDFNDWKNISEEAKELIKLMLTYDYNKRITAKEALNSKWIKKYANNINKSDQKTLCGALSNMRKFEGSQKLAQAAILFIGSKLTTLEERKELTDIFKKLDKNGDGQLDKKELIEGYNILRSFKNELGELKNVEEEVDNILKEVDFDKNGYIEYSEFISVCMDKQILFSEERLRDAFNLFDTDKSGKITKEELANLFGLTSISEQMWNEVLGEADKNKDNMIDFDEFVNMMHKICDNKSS
Assay [6] concerns the target Plasmodium falciparum protein kinase 6 (PK6, PF3D7_1337100) (UniProt Q8IDW1). The experiment in a line: PfPK6 kinase inhibitors, biochemical, TCAMS library (AID 1159586). The following applies: recombinant PfPK6, Kinase-Glo ATP depletion luminescence.
Assay [7] addresses Protein kinase 7 (PK7), Plasmodium falciparum 3D7 (PF3D7_0213400) (UniProt Q7YTF7). The experiment in a line: inhibition of Plasmodium PK7 catalytic activity – biochemical, TCAMS antimalarial set, Kinase-Glo luminescence (AID 1159587). The note with it: recombinant PfPK7, Kinase-Glo ATP depletion luminescence.
The target of assay [8] is Calcium-dependent protein kinase 4 (Plasmodium falciparum (isolate 3D7)) (UniProt Q8IBS5). The experiment in a line: PfCDPK4 kinase inhibitors, biochemical, TCAMS library (AID 1159588; cut-off not given, nearly all actives have IC50 up to about 0.91 µM). The following applies: recombinant PfCDPK4, Kinase-Glo ATP depletion luminescence.
Sequence of Calcium-dependent protein kinase 4 (Plasmodium falciparum (isolate 3D7)) (Q8IBS5 whole entry, looked up): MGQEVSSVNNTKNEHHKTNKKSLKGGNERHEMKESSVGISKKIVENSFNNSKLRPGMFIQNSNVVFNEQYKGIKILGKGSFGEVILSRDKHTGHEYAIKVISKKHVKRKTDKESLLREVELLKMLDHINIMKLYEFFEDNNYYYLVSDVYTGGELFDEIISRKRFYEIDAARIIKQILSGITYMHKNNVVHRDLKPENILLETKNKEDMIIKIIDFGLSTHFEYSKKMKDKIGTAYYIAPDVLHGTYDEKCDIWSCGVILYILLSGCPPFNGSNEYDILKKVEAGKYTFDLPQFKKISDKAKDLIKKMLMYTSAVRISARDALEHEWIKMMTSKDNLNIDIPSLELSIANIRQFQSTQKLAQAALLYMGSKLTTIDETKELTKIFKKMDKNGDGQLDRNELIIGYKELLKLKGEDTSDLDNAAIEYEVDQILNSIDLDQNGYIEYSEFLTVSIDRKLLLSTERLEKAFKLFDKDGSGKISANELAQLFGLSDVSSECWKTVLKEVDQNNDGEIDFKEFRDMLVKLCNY

A number with no mark means an inactive call. For some of these results: Potency and affinity values are given separately. The source made the active and inactive calls. Unless noted, no rule for the calls is given here.

Sequence of Protein kinase 7 (PK7), Plasmodium falciparum 3D7 (PF3D7_0213400) (Q7YTF7 1-343): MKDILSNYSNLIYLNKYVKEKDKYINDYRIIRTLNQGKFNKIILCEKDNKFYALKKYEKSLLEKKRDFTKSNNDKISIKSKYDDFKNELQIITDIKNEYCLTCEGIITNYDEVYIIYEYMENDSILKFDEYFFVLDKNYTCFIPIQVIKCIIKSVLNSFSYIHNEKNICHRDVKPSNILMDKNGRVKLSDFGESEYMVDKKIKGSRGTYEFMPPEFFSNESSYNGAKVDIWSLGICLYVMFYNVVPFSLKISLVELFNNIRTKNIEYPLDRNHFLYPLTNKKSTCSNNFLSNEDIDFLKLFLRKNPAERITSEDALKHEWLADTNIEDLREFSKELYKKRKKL
Sequence of Plasmodium falciparum protein kinase 6 (PK6, PF3D7_1337100) (Q8IDW1 1-305): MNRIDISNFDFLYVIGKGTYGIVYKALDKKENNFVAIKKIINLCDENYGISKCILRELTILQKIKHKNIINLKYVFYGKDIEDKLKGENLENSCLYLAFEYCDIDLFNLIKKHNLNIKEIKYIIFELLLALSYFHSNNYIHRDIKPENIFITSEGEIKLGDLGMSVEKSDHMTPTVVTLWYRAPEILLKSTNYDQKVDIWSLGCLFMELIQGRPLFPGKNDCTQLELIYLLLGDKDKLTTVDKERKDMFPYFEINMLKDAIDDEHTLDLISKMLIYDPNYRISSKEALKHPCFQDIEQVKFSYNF

As to `Cc1cc(N[C@@H](CC(C)C)C(=O)NCc2cccc(F)c2)nc(NCC2CCCCC2)n1`, the growth inhibition was 70% (active) in assay [1] and 99% (active) in assay [4]. The inhibition in assay [2] is 3%; in assay [3], -3%. In addition, the outcome in assay [5], in assay [6], in assay [7] and in assay [8] was inactive.

As to `Cc1[nH]c(C)c(-c2ccc(Nc3ccc(C(F)(F)F)cn3)cc2)c(=O)c1Br`, the growth inhibition in assay [1] is 98% (active); in assay [4] it was 99% (active). Also, the values for the inhibition in assay [2] and in assay [3] were 30% and -2%, respectively. Further, the result in assay [5], in assay [6], in assay [7] and in assay [8] was inactive.

Turning to `OCC1CCN(Cc2ccc(-c3ccc(-c4nc5ccc(C(F)(F)F)cc5[nH]4)s3)cc2)CC1`, the growth inhibition is 90% (active) in assay [1] and 102% (active) in assay [4]. Further, the inhibition was 35% in assay [2] and -2% in assay [3]. In addition, the result in assay [5], in assay [6], in assay [7] and in assay [8] was inactive.

Take `CN(C)c1ccc(C=Cc2nc(=O)c3ccccc3o2)cc1`: the growth inhibition in assay [1] is 97% (active); in assay [4], 96% (active). Further, the inhibition is 6% in assay [2] and 0% in assay [3]. For the same molecule, the result in assay [5], in assay [6], in assay [7] and in assay [8] was inactive.

Turning to `O=C(NCC1CCC(C(=O)NC2CCCc3ccccc32)CC1)c1ccc(O)c(-c2ccc(Cl)c(Cl)c2)c1` (stereo not given), the growth inhibition was 86% (active) in assay [1] and 93% (active) in assay [4]. The inhibition in assay [2] is -5%; in assay [3], -4%. The result in assay [5], in assay [6], in assay [7] and in assay [8] was inactive.

In the case of `CN(c1ccc2c(c1)nc(NC(=O)C1(c3cc(F)ccc3F)CC1)n2C)c1ccnc(Nc2cccc(CS(C)(=O)=O)c2)n1`, the figures for the growth inhibition in assay [1] and in assay [4] were 46% and 89% (active), respectively. Besides, the inhibition was 42% in assay [2] and 6% in assay [3]. Besides, the result in assay [5], in assay [6], in assay [7] and in assay [8] was inactive.

`CCCCCCN1CCN(Cc2cccc(NC(=O)c3cccc(OCC)c3)c2)CC1`: the growth inhibition in assay [1] is 48%; in assay [4], 85% (active). Moreover, the inhibition in assay [2] is 65% (active); in assay [3], 0%. In addition, the result in assay [5], in assay [6], in assay [7] and in assay [8] was inactive.

Turning to `O=C(Cc1ccccc1)NC(c1ccco1)c1cc(Cl)c2cccnc2c1O` (stereo not given), the values for the growth inhibition in assay [1] and in assay [4] were 93% (active) and 89% (active), respectively. Moreover, the inhibition in assay [2] was 44%; in assay [3], -1%. Besides, the result in assay [5], in assay [6], in assay [7] and in assay [8] was inactive.

Regarding `CC(Cc1ccc(OCCN2CCN(c3cccc(Cl)c3)CC2)cc1)NCC(O)c1cccc(C(F)(F)F)c1` (stereo not given), the growth inhibition in assay [1] is 98% (active); in assay [4], 99% (active). The inhibition is 100% (active) in assay [2] and -1% in assay [3]. The result in assay [5], in assay [6], in assay [7] and in assay [8] was inactive.

`CC1(C)[C@H]2CC[C@]1(C)CN(CC(O)Cn1c3ccccc3c3cc(I)ccc31)C2` (stereo not given in full): the growth inhibition in assay [1] was 82% (active); in assay [4] it was 94% (active). Also, the results for the inhibition in assay [2] and in assay [3] were -7% and 1%, respectively. In addition, the outcome in assay [5], in assay [6], in assay [7] and in assay [8] was inactive.

Regarding `NC1=NC2(CCCCC2)N(OCCCCCCC2CCCCC2)C(N)=N1`, the growth inhibition in assay [1] was 49%; in assay [4], 97% (active). Also, the inhibition in assay [2] is 77% (active); in assay [3] it was -4%. Moreover, the result in assay [5], in assay [6], in assay [7] and in assay [8] was inactive.

With `O=C(CSc1nc(-c2ccccc2Cl)ns1)Nc1cccc(Cl)c1`, the figures for the growth inhibition in assay [1] and in assay [4] were 89% (active) and 96% (active), respectively. For the same molecule, the inhibition in assay [2] was -8%; in assay [3], -4%. In addition, the outcome in assay [5], in assay [6], in assay [7] and in assay [8] was inactive.

As for `C=CCN1C(=O)CN(S(=O)(=O)c2ccc(-n3nc(C)cc3C)cc2)C1=S`, the growth inhibition in assay [1] was -2%; in assay [4] it was 93% (active). For the same molecule, the inhibition in assay [2] was 5%; in assay [3], 1%. In addition, the result in assay [5], in assay [6], in assay [7] and in assay [8] was inactive.

As for `O=C(Nc1ccc(Cn2ncc(N3CCCNCC3)c(Cl)c2=O)cc1)Nc1ccc(SC(F)(F)F)cc1`, the growth inhibition in assay [1] was 68% (active); in assay [4] it was 93% (active). The inhibition in assay [2] was 9%; in assay [3], 4%. The result in assay [5], in assay [6], in assay [7] and in assay [8] was inactive.

Consider `Cc1nc(N)nc(N)c1OCCCOc1ccccc1Br`, for which the growth inhibition is 96% (active) in assay [1] and 94% (active) in assay [4]. The figures for the inhibition in assay [2] and in assay [3] were 57% (active) and -3%, respectively. The outcome in assay [5], in assay [6], in assay [7] and in assay [8] was inactive.

As for `O=C(Nc1cc(C(F)(F)F)ccc1Cl)c1ccc(Cn2cc(Br)cn2)cc1`, the figures for the growth inhibition in assay [1] and in assay [4] were 67% (active) and 91% (active), respectively. Moreover, the inhibition was 24% in assay [2] and -5% in assay [3]. Moreover, the result in assay [5], in assay [6], in assay [7] and in assay [8] was inactive.

As to `CCOC(=O)c1ccc(Nc2cc(Nc3ccc(C(=O)OCC)cc3)nc(C)n2)cc1`, the growth inhibition in assay [1] was 33%; in assay [4] it was 99% (active). Also, the inhibition in assay [2] and in assay [3] was 4% throughout. Moreover, the result in assay [5], in assay [6], in assay [7] and in assay [8] was inactive.

Turning to `c1ccc(CNc2nc(NCCN3CCCCC3)nc3ccccc23)cc1`, the growth inhibition in assay [1] was 8%; in assay [4], 87% (active). In addition, the inhibition in assay [2] is 19%; in assay [3], -11%. The result in assay [5], in assay [6], in assay [7] and in assay [8] was inactive.

Regarding `Cc1cc(NC2CCN(CC3CCCCC3)CC2)nc(Nc2ccccc2Cl)n1`, the growth inhibition is 31% in assay [1] and 100% (active) in assay [4]. Also, the figures for the inhibition in assay [2] and in assay [3] were 28% and 4%, respectively. In addition, the result in assay [5], in assay [6], in assay [7] and in assay [8] was inactive.

On to `CCNCc1ccc(-c2cccc(-c3nc4ccccc4[nH]3)c2)cc1`, for which the growth inhibition is 18% in assay [1] and 102% (active) in assay [4]. Further, the results for the inhibition in assay [2] and in assay [3] were 26% and 4%, respectively. For the same molecule, the outcome in assay [5], in assay [6], in assay [7] and in assay [8] was inactive.

The values are drawn from PubChem BioAssay.
